# Reference: PubChem BioAssay (NCI)
# Several values for one entry are separate records, joined by “and”; a condition that tells them apart may be missing. Identical values can stand only once. The panel holds about 79,000 compounds, 15% with a hit somewhere; the sample as a whole holds those more often. A number with no mark means an inactive call. Activity calls are given as the source filed them. Cut-off read from the data, not from the text of the source: active = growth inhibition above about 70%; inactive = the rest.
# Columns and labels:
# [1] = NCI Yeast Anticancer Drug Screen. Data for the rad50 strain (AID 155);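 note: 0% = growth of vehicle-only cultures of the same strain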; settings: S. cerevisiae rad50 strain growth inhibition, stronger effect = higher value; at 50.0 µM unless noted
# Procedure, shortened: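 Vehicle-treated cultures provide the reference for the growth inhibition reported for compound-exposed, repair-deficient yeast.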
# [2] = NCI Yeast Anticancer Drug Screen. Data for the mec2-1 strain (AID 157); settings: S. cerevisiae mec2-1 strain, stronger effect = higher value; at 50.0 µM unless noted
# Procedure, shortened: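 Compounds were applied to mec2-1 yeast cells. Their growth was then compared with that of vehicle-treated cultures to give growth inhibition.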
# [3] = NCI Yeast Anticancer Drug Screen. Data for the sgs1 mgt1 strain (AID 161);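 note: 0% = growth of cultures given vehicle only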; settings: S. cerevisiae sgs1 mgt1 strain, stronger effect = higher value; at 50.0 µM unless noted
# Procedure, shortened: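 Percent growth inhibition was derived by comparing compound-exposed mutant yeast with vehicle-exposed cultures. The strain carries alterations in DNA damage repair.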
# [4] = NCI Yeast Anticancer Drug Screen. Data for the cln2 rad14 strain (AID 165);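 note: 0% = growth equal to vehicle treated cultures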; settings: S. cerevisiae cln2 rad14 strain, stronger effect = higher value; at 50.0 µM unless noted
# Procedure, shortened: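 Strain: cln2 rad14 yeast, altered in cell cycle control and DNA damage repair. Read-out: growth inhibition vs vehicle.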
# [5] = NCI Yeast Anticancer Drug Screen. Data for the bub3 strain (AID 167); settings: S. cerevisiae bub3 mutant strain, stronger effect = higher value; at 50.0 µM unless noted
# Procedure, shortened: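 Mutant yeast screening strain plus compound; vehicle-treated cultures serve as the 0% inhibition reference.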
# [6] = NCI Yeast Anticancer Drug Screen. Data for the mlh1 rad18 strain (AID 175); settings: S. cerevisiae mlh1 rad18 strain growth inhibition, stronger effect = higher value; at 50.0 µM unless noted
# Procedure, shortened: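 A repair-deficient yeast strain is exposed to test compound, and growth is scored relative to vehicle-treated controls.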
SMILES,growth inhibition [1],growth inhibition [2],growth inhibition [3],growth inhibition [4],growth inhibition [5],growth inhibition [6]
Cc1ncc(C(N)=S)c(N)n1,9.95%,-0.05%,-0.15%,-47.4%,-8.55%,14.3%
Cn1c(-c2csc(-c3ccc(Cl)cc3)n2)n[nH]c1=S,5.65%,12.8%,11.6%,8.3%,6.35%,-36.1%
C=CCN(CC=C)C(=O)Nc1cccc(C)c1,-27.2%,-43.9%,1.3%,-3.15%,-2.6%,-21%
O=C(Nc1cccc2ccccc12)c1ccc(Cl)cc1Cl,4.15%,14.9%,21.5%,1.35%,8.55%,4.65%
COS(=O)(=O)CC(O)(c1ccccc1)c1ccccc1,12.7%,-2.3%,48.8%,-14.6%,-5.8%,6.05%
CC(C)C(C(N)=O)(C(=O)O)C(C)C,-4.25%,4.05%,4.6%,5.2%,-5.5%,6.85%
CN(C)c1nc(N(C)C)nc(N(C)CN(C)c2ccc(Cl)cc2)n1,-11.3%,-23.3%,-26.8%,-11.3%,-49%,-16.4%
O=C(O)CC(C(=O)O)C(Cc1ccccc1)c1ccccc1 (stereo unspecified),-10.2% and 22.4%,-4.25% and 10.9%,0.35% and 10.1%,-0.05% and 5.95%,-1.6% and 10.1%,-3.15% and -6.55%
C=C(C)[C@H]1C=C[C@@H](OC(=O)c2cccnc2)[C@@]23CO[C@@](C)([C@H](OC(=O)c4cccnc4)[C@@]4(OC(C)=O)C[C@H](C)[C@H](OCCC)[C@@H]4[C@H]2OC(C)=O)[C@H]13,-11.2%,-6.1%,27.4%,35.4%,22.6%,79.8% (active)
CN1CCc2nc[nH]c2C1,17.2%,-4.95%,3.2%,10.1%,6.4%,10.1%
CCOc1ccccc1N=C(NC(=O)CC)SC,39%,26.8%,-7.15%,12.1%,32.3%,52%
COc1ccc(C(=O)Oc2ccccc2C(C)=O)cc1,-2.65%,-7.05%,0.7%,-24.6%,-5.6%,-12.8%
CN(C)CCN(C)C(=O)C1CCCN1C(=O)OCc1ccccc1 (stereo unspecified),-44.6%,-56%,-53.8%,9.3%,-37.6%,-46.8%
CN(C)CCC(C#N)c1ccccc1 (stereo unspecified),-18.6%,-15.6%,-2.7%,-26.4%,-3.8%,-5.55%
Cc1cc(N(CCC#N)CCC#N)ccc1/C=N/NC(=O)c1ccccc1,6.1%,-2.35%,-10.1%,6.3%,5.95%,-47.5%
C1CCCC(=NN=C2CCCCCCC2)CCC1,29%,21.6%,13.4%,-16.6%,-10.2%,14.7%
Cc1ccnc(NC#N)n1,14.8%,13.6%,21.6%,19.1%,19.4%,14.8%
NC(=O)OCCOC(N)=O,7.5%,1%,-31.9%,-9.95%,15.8%,2.55%
C(#Cc1ccccc1)CC#Cc1ccccc1,5.4%,10.2%,-11.7%,-0.3%,-11.2%,3.05%
CCNC(=O)c1ccc(C(C)C)cc1,8.4%,-7.2%,14.2%,4.75%,2.15%,5.75%
COc1cccc(C#CC(=O)O)c1,-25.6%,-20.9%,-18.9%,-5.35%,-21.9%,-11.6%
